Measured values taken from PubChem BioAssay AID1745853 (National Center for Advancing Translational Sciences (NCATS), 2022).
About 970 (3.9%) of roughly 25,000 compounds were called active. About 8% were inconclusive and are not listed. No rule for the calls is given here. This excerpt belongs to a sample that is enriched for actives.

Assays:
Test in all cases: Primary Screen for Target Class Profiling of Small Molecule Inhibitors of Methyltransferases
[1] = molecular target: Catechol O-methyltransferase (Homo sapiens) (UniProt P21964); conditions: purified enzyme, MTase-Glo SAH luminescence; activity change, negative = inhibition: at 40 µM, stronger effect = lower value; outcome: 40 uM
Sequence of Catechol O-methyltransferase (Homo sapiens) (P21964 whole entry, looked up): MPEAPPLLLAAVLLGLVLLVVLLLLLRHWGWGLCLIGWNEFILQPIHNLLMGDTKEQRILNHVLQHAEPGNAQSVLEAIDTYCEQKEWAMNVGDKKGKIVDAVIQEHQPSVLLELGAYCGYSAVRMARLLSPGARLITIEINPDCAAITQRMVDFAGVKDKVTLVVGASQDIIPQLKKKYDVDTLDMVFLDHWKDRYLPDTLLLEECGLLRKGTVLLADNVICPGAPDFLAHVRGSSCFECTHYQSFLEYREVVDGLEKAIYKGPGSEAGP
Description: (§1) PI: Matthew D. Hall Ph.D. and Quinlin M. Hanson Ph.D.
(§2) National Center for Advancing Translational Sciences (NCATS)
(§3) National Institute of Health (NIH), Rockville, MD
(§4) Target class profiling (TCP) is a chemical biology approach amenable to investigating understudied biological targets. TCP is achieved by developing a generalizable assay platform and applying it to screen a curated set of compound libraries against representative members of a target class. Small molecule methyltransferases (SMMTase) are a subclass of methyltransferase that act on metabolites to modulate signaling pathways, metabolize xenobiotics, or balance the available methyl pool. We screened four curated libraries totaling 27,574 unique compounds against the SMMTases nicotinamide N-methyltransferase (NNMT), phenylethanolamine N-methyltransferase (PNMT), histamine N-methyltransferase (HNMT), glycine N-methyltransferase (GNMT), catechol O-methyltransferase (COMT), and guanidinoacetate N-methyltransferase (GAMT). The data generated by this TCP can be leveraged for informed tool molecule development. For example, in the associated publication we identified a chemotype of HNMT-selective inhibitors. Additionally, we identified a putative SMMTase-selective inhibitor with potential as a tool molecule for studying broader methyltransferase biology.
(§5) High-through put screening assays were developed at the National Center for Advancing Translational Science (NCATS) for the enzymes NNMT, PNMT, HNMT, GNMT, COMT, and GAMT. Enzymatic activity was measured as a function of SAM cofactor conversion using the MTase Glo kit (Promega) for all enzymes. All assays were performed in 1536-well format with substrates and SAM concentrations at KM values. Enzyme concentration and assay timing were optimized for 10-20% SAM conversion. Initial screening of 27,574 compounds was done as single-point assays using the highest compound concentration (40 uM). […] These compounds were replated in 11-point dose response and assayed against NNMT, PNMT, HNMT, GNMT, COMT, GAMT, and a counter-assay. The IC50 and efficacy (maximal response) values were determined for each dose-response curve. These values are also accounted for in the area under the curve (AUC) values.
(§6) PROTOCOL TABLE (as described by Inglese J, Shamu CE and Guy RK. 2007)
(§7) SEQUENCE No. (e.g., 1, 2, 3, etc.); […] (e.g., Cells, Incubation, Reagent, etc.); VALUE; DESCRIPTION.
(§8) 1; Reagent; 2 uL; SMMTase Enzyme (2x) in reaction buffer, columns 1- 48.
(§9) 2; Reagent; 1 uL; SAM (4x) in reaction buffer, columns 1-48.
(§10) 3; Controls; 23 nL; DMSO in column 4; sinefungin in DMSO (0 uM - 40 uM) in 7-point 1:2 dilution series (n = 2) in column 2.
(§11) 4; Compounds; 23 nL; Columns 5-48.
(§12) 5; Reagent; 1 uL; Substrate (4x) in reaction buffer, columns 2-48.
(§13) 6; Time; 20-30 min; Incubation.
(§14) 7; Reagent; 1 uL; MTase-Glo reagent (5X), columns 1-48.
(§15) 8; Time; 30 min; Incubation.
(§16) 9; Reagent; 5 uL; MTase-Glo Detection reagent, columns 1-48.
(§17) 10; Time; 30 min; Incubation, luminescence evolution.
(§18) 11; Detection; Luminescence; ViewLux uHTS Microplate Imager (PerkinElmer).
(§19) NOTES (numbers refer to Sequence numbers above)
(§20) 1, 2, 5. White Medium Binding Greiner 1536-well plates (Cat #789175-F, Greiner Bio-One, Monroe, NC); Reaction buffer: 50 mM Tris, pH 8.0, 3 mM MgCl2, 1 mM EDTA, 50 mM NaCl, 1 mM DTT, and 0.1 mg/mL BSA. Evaporation was prevented by covering assay plates with metal lids containing holes to allow gas diffusion.
(§21) 1. Six SMMTase were profiled: HNMT, GNMT, PNMT, COMT, NNMT, GAMT
(§22) 5. The corresponding substrate was used for each enzyme: HNMT - 5.3 uM Histamine; GNMT - >500 uM Glycine; PNMT - 16.2 uM Norephinephrine; COMT - 13.7 uM Norephinephrine; NNMT - 3.8 uM Nicotinamide; GAMT - 2.5 uM Guanidinoacetate.6, 8, 10. Room temperature
(§23) 6. Final reaction conditions: 10 nM COMT, 5 uM SAM, 15 uM norepinephrine, 50 mM Tris, pH 8.0, 3 mM MgCl2, 1 mM EDTA, 50 mM NaCl, 1 mM DTT, and 0.1 mg/mL BSA; refer to tables 2 and S1 for specific timing.
8. […]

[2] = molecular target: Glycine N-methyltransferase (Homo sapiens) (UniProt Q14749); conditions: purified enzyme, MTase-Glo SAH luminescence; measured here: GNMT inhibition; at 40 µM; stronger effect = lower value
Sequence of Glycine N-methyltransferase (Homo sapiens) (Q14749 whole entry, looked up): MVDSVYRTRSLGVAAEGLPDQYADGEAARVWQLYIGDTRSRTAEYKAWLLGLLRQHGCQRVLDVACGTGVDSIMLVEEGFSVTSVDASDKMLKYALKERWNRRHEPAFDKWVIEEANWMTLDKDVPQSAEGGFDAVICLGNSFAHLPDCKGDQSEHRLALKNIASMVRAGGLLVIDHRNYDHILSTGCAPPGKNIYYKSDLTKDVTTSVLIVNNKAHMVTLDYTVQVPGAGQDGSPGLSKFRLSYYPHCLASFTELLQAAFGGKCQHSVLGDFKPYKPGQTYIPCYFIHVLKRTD
Description: as §1, §2, §3, §4, §5, §6, §7, §8, §9, §10, §11, §12, §13, §14, §15, §16, §17, §18, §19, §20, §21, §22, §23
8. […]

[3] = molecular target: Guanidinoacetate N-methyltransferase (Homo sapiens) (UniProt Q14353); conditions: purified enzyme, MTase-Glo SAH luminescence; measured here: GAMT inhibition; at 40 µM; stronger effect = lower value
Description: as §1, §2, §3, §4, §5, §6, §7, §8, §9, §10, §11, §12, §13, §14, §15, §16, §17, §18, §19, §20, §21, §22, §23
8. […]

[4] = molecular target: Histamine N-methyltransferase (Homo sapiens) (UniProt P50135); conditions: purified enzyme, MTase-Glo SAH luminescence; measured here: HNMT inhibition; at 40 µM; stronger effect = lower value
Sequence of Histamine N-methyltransferase (Homo sapiens) (P50135 whole entry, looked up): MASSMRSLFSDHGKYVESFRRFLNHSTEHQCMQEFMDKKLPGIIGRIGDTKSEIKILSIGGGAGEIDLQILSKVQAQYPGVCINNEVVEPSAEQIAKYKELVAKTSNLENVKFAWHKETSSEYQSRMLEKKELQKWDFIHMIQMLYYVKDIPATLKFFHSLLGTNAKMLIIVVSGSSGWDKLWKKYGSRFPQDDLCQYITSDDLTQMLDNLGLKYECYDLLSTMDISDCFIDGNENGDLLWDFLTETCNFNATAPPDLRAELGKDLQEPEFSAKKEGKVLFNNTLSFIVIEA
Description: as §1, §2, §3, §4, §5, §6, §7, §8, §9, §10, §11, §12, §13, §14, §15, §16, §17, §18, §19, §20, §21, §22, §23
8. […]

[5] = molecular target: Nicotinamide N-methyltransferase (Homo sapiens) (UniProt P40261); conditions: purified enzyme, MTase-Glo SAH luminescence; measured here: NNMT inhibition; at 40 µM; stronger effect = lower value
Sequence of Nicotinamide N-methyltransferase (Homo sapiens) (P40261 whole entry, looked up): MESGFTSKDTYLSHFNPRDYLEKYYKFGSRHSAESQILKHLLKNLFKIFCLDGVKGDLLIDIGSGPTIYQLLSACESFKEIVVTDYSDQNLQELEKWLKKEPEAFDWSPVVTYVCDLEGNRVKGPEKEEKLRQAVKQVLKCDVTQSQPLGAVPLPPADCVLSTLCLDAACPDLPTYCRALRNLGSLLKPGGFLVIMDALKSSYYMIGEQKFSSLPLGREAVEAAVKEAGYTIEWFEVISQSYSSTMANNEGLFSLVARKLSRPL
Description: as §1, §2, §3, §4, §5, §6, §7, §8, §9, §10, §11, §12, §13, §14, §15, §16, §17, §18, §19, §20, §21, §22, §23
8. […]

[6] = molecular target: Phenylethanolamine N-methyltransferase (Homo sapiens) (UniProt P11086); conditions: purified enzyme, MTase-Glo SAH luminescence; measured here: PNMT inhibition; at 40 µM; stronger effect = lower value
Sequence of Phenylethanolamine N-methyltransferase (Homo sapiens) (P11086 whole entry, looked up): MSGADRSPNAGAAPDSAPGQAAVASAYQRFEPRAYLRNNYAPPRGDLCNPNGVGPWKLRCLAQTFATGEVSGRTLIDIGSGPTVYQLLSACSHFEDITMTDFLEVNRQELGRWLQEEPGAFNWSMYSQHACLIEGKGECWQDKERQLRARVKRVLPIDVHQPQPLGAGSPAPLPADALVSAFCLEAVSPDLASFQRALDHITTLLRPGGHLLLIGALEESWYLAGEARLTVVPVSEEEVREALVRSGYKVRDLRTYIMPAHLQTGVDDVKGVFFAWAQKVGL
Description: as §1, §2, §3, §4, §5, §6, §7, §8, §9, §10, §11, §12, §13, §14, §15, §16, §17, §18, §19, §20, §21, §22, §23
8. […]
% is scaled to controls: 0 for no effect and ±100 for the full control effect.

SMILES | activity change, negative = inhibition [1] | activity change, negative = inhibition [2] [%] | activity change, negative = inhibition [3] [%] | activity change, negative = inhibition [4] [%] | activity change, negative = inhibition [5] [%] | activity change, negative = inhibition [6] [%]
COc1ccc(CNc2nc3c(S(=O)(=O)c4ccc(C)cc4)nnn3c3ccccc23)cc1 | -0.038% (inactive) | -2.81 | 0.613 | 3.99 | 0 | -4.71
Cc1cccc(CCNC(=O)c2cc3n(n2)CC(C)(C(=O)NCc2ccccc2)N(C)C3=O)c1 (stereo not drawn) | 0.858% (inactive) | 3.01 | 0.251 | 3.89 | 3.49 | 1.3
CCN(CC)CCCCNc1ncc2cc(-c3c(Cl)cccc3Cl)c(NC(=O)NC(C)(C)C)nc2n1 | -1.2% (active) | -7.18 | 10.6 | -54.9 | -20.4 | 0.23
O=C(CCc1nnc2ccc(NCCCN3CCCC3=O)nn12)NCc1ccccc1Cl | 10.2% (inactive) | 1.96 | 2.26 | 10.9 | 1.3 | 9.12
FC(F)(F)c1cccc(C2=NOC3(CCCN(CC4CCCCC4)C3)C2)c1 (stereo not drawn) | -1.26% (inactive) | -2.05 | 2.98 | 1.38 | -6.62 | 6.26
CC1(C)CCC(C)(C)c2cc3c(cc21)Sc1ccccc1N=C3c1ccc(C(=O)O)cc1 | 9.33% (inactive) | 1.76 | 4.41 | 11.6 | -26.9 | 3.91
CCOC(=O)c1cc2n(n1)CC(C)(C(=O)NC1CCCC1)N(c1ccc(C)c(C)c1)C2=O (stereo not drawn) | 1.75% (inactive) | 4.07 | 4.83 | 3.71 | 1.82 | 2.03
CCn1c(=O)n(CC)c2cc(S(=O)(=O)Nc3ccc(Br)c(C)c3)c(Cl)cc21 | -4.03% (inactive) | -3.14 | 3.91 | -0.387 | -1.18 | -4.27
CN(CCCNC(=O)CCCc1nnc2n3nc(-c4ccccc4)nc3c3ccccc3n12)Cc1ccccc1 | -4.54% (active) | -16.6 | 1.44 | -57.9 | 0.458 | -4.78
C=C(C)Cn1c(=O)[nH]c2ccccc21 | 7.05% (inactive) | -1.89 | 0 | 7.74 | 13.6 | 4.12
COc1ccccc1NC(=O)CSc1nnc2[nH]c(=O)c(C(C)(C)C)nn12 | 9.13% (inactive) | 7.62 | 0 | 5.75 | -0.804 | -8.39
Cc1cc2c(cc3n2CC(C)(C(=O)NC2CCCCC2)N(C2CCCCCC2)C3=O)o1 (stereo not drawn) | 3.65% (inactive) | 2.96 | 9.51 | 3.49 | -0.25 | -2.76
CCC[C@H]1CN(C(=O)c2ccc3c(c2)NC(=O)CN3)C[C@@H]1N | -3.16% (inactive) | -3.38 | -8.81 | -2.88 | -6.82 | -2.87
